Test results as given in PubChem BioAssay (NCATS).
Inconclusive results are not listed. Active and inactive are the calls of the source. Calls follow the shape of the dose curve; as a rule, active = well fitted cell-killing curve with a large enough effect; inconclusive = small, poorly fitted or top-dose-only effect; inactive = no such curve, though single readings can be large or run the other way.

assay: qHTS of pediatric cancer cell lines to identify multiple opportunities for drug repurposing: Confirmatory screen for U-2 OS cells (AID 1347122); details: U-2 OS osteosarcoma cell viability; series mostly up to 45.9 µM; also: nearly all actives have a fitted effect of over 65% in size
Method in brief: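 Cells (500-1,000/well) in growth media were settled 5 h at 37 degrees C, then given compounds for 48 h. Viability was read as CellTiter-Glo luminescence. Primary runs used MIPE at 11 points (0.78 nM-46 µM) and NPC at 8 points (0.59 nM-46 µM); follow-ups used 11 points.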
Potency is read from the fitted curve at half-maximal effect.

With `NC(N)=NC(=O)c1nc(Cl)c(N)nc1N` as the molecule, how does the Potency read?
Its Potency is 7.37 µM (active).

With `COc1ccc(-c2oc3cc(OC)ccc3c2C(=O)c2ccc(C#N)cc2)cc1` as the molecule, how does the Potency read?
The Potency was “inactive”.

With `CCC(C)(C)C(=O)O[C@H]1C[C@@H](C)C=C2C=C[C@H](C)[C@H](CC[C@@H]3C[C@@H](O)CC(=O)O3)[C@H]21` as the molecule, how does the Potency read?
Its Potency is 10.4 µM (active).

Which Potency does the source give for `Cc1oncc1C(=O)Nc1ccc(C(F)(F)F)cc1` here?
Its Potency is “inactive”.

For `O=C(NOC[C@H](O)CO)c1ccc(F)c(F)c1Nc1ccc(I)cc1F`, which Potency is on record?
Its Potency is 1.31 µM (active).

Which Potency does the source give for `CN1CCN(CCCN2c3ccccc3Sc3ccc(C(F)(F)F)cc32)CC1` here?
Its Potency is 23.3 µM (active).

For `COc1cc(Nc2ncc3c(n2)-c2ccc(Cl)cc2C(c2c(F)cccc2OC)=NC3)ccc1C(=O)O`, which Potency is on record?
The Potency was 10.4 µM (active).

With `C[C@]1(c2nc3c(C(N)=O)cccc3[nH]2)CCCN1` as the molecule, how does the Potency read?
Its Potency is “inactive”.

Which Potency does the source give for `CO[C@@H]1[C@H](N(C)C(=O)c2ccccc2)C[C@H]2O[C@]1(C)n1c3ccccc3c3c4c(c5c6ccccc6n2c5c31)C(=O)NC4` here?
Its Potency is “inactive”.

Which Potency does the source give for `COc1ccc(-c2ccc3c(N4CCOC[C@H]4C)nc(N4CCOC[C@H]4C)nc3n2)cc1CO` here?
Its Potency is 0.329 µM (active).

With `CCN(CC)CCCC(C)Nc1ccnc2cc(Cl)ccc12` (stereo not given) as the molecule, how does the Potency read?
Its Potency is “inactive”.

Which Potency does the source give for `CS(=O)(=O)c1ccc(C(=O)Nc2ccc(Cl)c(-c3ccccn3)c2)c(Cl)c1` here?
The Potency was “inactive”.

With `Cc1c(CN2CCN(C(=O)C(C)C)CC2)sc2c(N3CCOCC3)nc(-c3cnc(N)nc3)nc12` as the molecule, how does the Potency read?
The Potency was 0.737 µM (active).

With `Cc1cn[nH]c1` as the molecule, how does the Potency read?
Its Potency is “inactive”.

Which Potency does the source give for `COc1ccc(-c2ccc3c(N4CCOCC4)nc(N4C[C@@H](C)O[C@@H](C)C4)nc3n2)cc1CO` here?
Its Potency is 1.65 µM (active).
